Source: PubChem BioAssay
Hits are enriched below; roughly 2.7% of the tested compounds scored in any of these assays.
aDG glyco up = alpha-DG glycosylation activation; 360,000 compounds, 0.22% hits; Pro5-aDG cells, alpha-DG glycosylation AlphaScreen (IIH6); 0% Pro5, 100% B10-LARGE cell signal; activation, % at 10 µM;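 active = activation of at least 8% versus controls, or a plate z-score of at least 8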;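 note: Pro5 are CHO cells carrying HIG-tagged alpha-DG that lacks glycosylation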
NadD inh = inhibitors of Staphylococcus aureus NadD; inhibition, % at 20 µM; 360,000 compounds, 0.78% hits; purified NadD enzyme, colorimetric absorbance read-out; in the data active = inhibition above about 26%
H9c2 TAG inh = inhibitors of triacylglycerol accumulation. H9c2 cells, Nile Red lipid (TAG) fluorescence; cells loaded with 200 µM oleic acid. inhibition, % at 12.5 µM. 230,000 compounds, 0.66% hits;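 active = pattern-corrected inhibition of lipid staining of at least 50% with the nuclear-stain viability signal not falling by more than 50%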;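 note: 0% = DMSO wells and 100% = triacsin C control wells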
MPTP inh = blocks calcium-induced mitochondrial swelling; 360,000 compounds, 1.4% hits; isolated mouse mitochondria, Ca2+ swelling absorbance, 30 min; inhibition, % at 10 µM;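 active = inhibition of 50% or more, scaled per plate between neutral and stimulator controls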;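 note: 0% = DMSO wells given calcium and 100% = 1 mM EGTA wells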
NadD inh conf = confirmation of Staphylococcus aureus NadD inhibitors; shares compounds with NadD inh; purified S. aureus NadD, colorimetric enzyme assay; inhibition, % at 20 µM; 2,000 compounds, 13% hits; in the data active = inhibition mostly above about 42%, no sharp cut-off; inactive = mostly below about 42%
Active calls of the source: *; nt = no result shown.

SMILES	aDG glyco up	NadD inh	H9c2 TAG inh	MPTP inh	NadD inh conf
CCOC1=C2CN(S(=O)(=O)c3ccc(C)cc3)C(c3ccc(C)cc3)CC2N(S(=O)(=O)c2ccc(C)cc2)C(c2ccccc2)C1 (configuration not stated)	2	nt	nt	-1	nt
O=C(O)/C=C/c1cn(-c2ccccc2)nc1-c1ccc(-c2ccc([N+](=O)[O-])cc2)o1	0	49*	2	4	9
CCOC(=O)c1sc2nc(-c3ccco3)c3c(c2c1N)CC(C)(C)OC3	0	32*	nt	-2	10
CCCCCCCCN1C(=O)[C@H](CC(=O)N2CCN(C(=O)c3ccco3)CC2)C[C@@]2(C(=O)OCC)CCCC=C12	0	2	nt	-1	nt
CCCNC(=O)C1(C)CCN(Cc2cc(C(F)(F)F)ccc2Cl)C1 (configuration not stated)	0	-2	-5	0	nt
CCCCCCn1c(=O)n2n(c1=O)C[C@]1(OC(=O)NCc3ccccc3)CN(S(=O)(=O)c3ccc(C)cc3)C[C@]1(O)C2	0	2	-26	1	nt
CCCCn1c(=O)c(Cc2ccccc2)c(O)c2ccccc21	0	0	7	0	nt
CCCOc1ccc(NC(=O)c2c(-c3ccccc3)noc2C)cc1	0	-7	-22	0	nt
Cn1cc(/C=C(\C#N)C(=O)Nc2ncc(Cc3ccc(Cl)cc3)s2)c2ccccc21	0	31*	11	1	0
N#CC1=C(S)N(c2ccccc2)C(c2ccc(-c3cccc(Cl)c3)o2)NC1=O (configuration not stated)	0	42*	nt	6	48
Fc1ccccc1COc1cccc(/C=N/n2cnnc2)c1	1	-5	nt	5	nt
O=c1c2ccccc2c(/C=N/c2nnc(Cc3ccccc3)s2)c(O)n1-c1ccc(Cl)cn1	0	48*	26	26	-3
COc1cccc(C(C(=O)NC(C)(C)C)N(C(=O)CCC(=O)Nc2cc(C)on2)c2ccc3c(c2)OCCO3)c1OC (configuration not stated)	0	-3	nt	2	nt
C=Cc1ccc(Cn2nc(-c3ccccc3)ccc2=O)cc1	0	-2	nt	4	nt
CNC(=O)c1cc(Oc2ccc(NC(=O)c3[nH]c(-c4ccccc4)c4c3C(=O)N(C)C4=O)cc2)ccn1	0	8	nt	1	nt
O=C(COc1ncnc2sccc12)Nc1ccc(F)cc1F	0	30*	6	-1	9
O=[N+]([O-])c1ccc(N/N=C/c2cccc(O)c2O)cc1	0	-7	nt	7	nt
O=c1oc2ccccc2cc1-c1csc(Nc2nc3c(F)cccc3s2)n1	0	57*	nt	39	1
O=C(Nc1nc(-c2ccco2)c(-c2ccco2)s1)c1ccc(F)cc1F	1	41*	10	0	13
COc1ccccc1-c1cc(C(=O)Nc2sc3c(c2C#N)CCC(C)C3)c2ccccc2n1 (configuration not stated)	0	54*	30	-1	19
Cc1cc(-c2csc(NC(=O)c3ccccc3C(F)(F)F)n2)c(C)n1Cc1ccccc1	0	33*	nt	-1	20
COC(=O)c1ccc(C(=O)OC)c(NC(=O)CN2CCN(c3ccccc3)CC2)c1	0	2	nt	0	nt
CC(=O)NC(NC(=S)Nc1ccc(C)cc1C)C(Cl)(Cl)Cl (configuration not stated)	0	-7	-7	3	nt
Cc1nc2cc(NC(=O)Nc3cccc4ccccc34)ccc2n1C	0	-2	-1	1	nt
CCOc1ccc(C(C)=O)cc1CSC(=N)N	0	-7	-8	0	nt
SMILES	aDG glyco up	NadD inh	H9c2 TAG inh	MPTP inh	NadD inh conf
CN(C)c1ccc(-c2cccc(C3CC=CC4C3C(=O)N(Cc3ccccc3)C4c3ccc(C(F)(F)F)cc3)c2)cc1 (configuration not stated)	-1	31*	-8	-2	13
CN1CCN(c2cc(C(F)(F)F)nc3ccc(F)cc23)CC1	0	-3	14	0	nt
Cc1cc(C(=O)CSc2nc3ccc(Cl)cc3[nH]2)c(C)n1C	0	34*	nt	0	41
COc1ccc(Br)cc1/C=c1\sc2nc(-c3ccco3)nn2c1=O	0	40*	3	-7	13
Clc1ccc(C2=Nn3c(nnc3-c3n[nH]c4c3CCC4)SC2)cc1Cl	0	30*	43	3	40
O=S(=O)(Nc1cccc(-c2cn3cccnc3n2)c1)c1ccc(-c2ccccc2)cc1	0	40*	2	1	41
CC(C)n1c(CNC(=O)c2ccccc2F)nnc1SCC(=O)NC1CCCCC1	0	32*	-4	-1	16
COc1ccccc1/C=C/C(=O)NC(=S)Nc1ccc(S(=O)(=O)N(C)c2ccccc2)cc1	0	34*	-37	-1	6
COc1ccc(Br)c(C(=O)Nc2cccc(S(=O)(=O)N3CCOCC3)c2)c1	0	-3	10	0	nt
COc1ccc(OC)c(S(=O)(=O)Nc2ccc(-c3ccc4nncn4n3)cc2)c1	0	3	0	-1	nt
N#CC1=C(N)OC2=C(C(=O)CC(c3ccco3)C2)C1c1ccc(OCc2c(F)cccc2Cl)cc1 (configuration not stated)	0	34*	2	-2	20
CN(CC(=O)Nc1ccc(F)cc1)C(=O)c1cc(-c2ccco2)nc2ccccc12	0	41*	10	-1	26
CCC(C)C(=O)Nc1nc(C)c(-c2csc(Nc3cc(Cl)ccc3OC)n2)s1 (configuration not stated)	1	32*	-9	0	13
CN(CCC#N)C(=O)COC(=O)c1c2c(nc3ccccc13)/C(=C\c1ccco1)CC2	0	42*	11	1	58*
Cc1ccc2nc3c(cc(S(=O)(=O)c4ccccc4)c(=N)n3Cc3ccco3)c(=O)n2c1	0	31*	-5	1	22
CCOC(=O)c1ccc(-c2ccc(N3C(c4ccsc4)=Cc4ccc(F)cc4C3c3c[nH]c4ccc(C#N)cc34)cc2)cc1F (configuration not stated)	0	30*	nt	0	10
O=C(Cc1cc(=O)[nH][nH]1)N/N=C/C=C/c1ccccc1	0	34*	nt	-9	64*
Cc1ccc(NC(=O)c2cc3c(s2)CCCC3)cc1S(=O)(=O)Nc1ccccc1Cl	0	30*	nt	41	14
COc1ccc(CC(=O)NCC2CCCN(Cc3ccccc3Cl)C2)cc1 (configuration not stated)	0	3	nt	0	nt
O=C(COC(=O)c1ccc(Br)c(S(=O)(=O)N2CCOCC2)c1)NC1CC1	0	3	-4	-1	nt
CN(C(=O)COC(=O)c1ccccc1Cc1ccccc1)C1CCS(=O)(=O)C1 (configuration not stated)	0	-2	3	-2	nt
